# Values joined by “and” are separate entries in the source; they are usually repeats but may differ in a detail not shown here. Equal entries are not always repeated. A structure can be active in one record and inactive in another. Active and inactive are the calls of the source. Rule for the calls: active = hit-call score of the fitted dose curve at least 0.9, where 1 is the maximum; inactive = score below 0.9.
# Read-out: urokinase plasminogen activator (uPA), PLAU (gene 5328)
# Test: BSK_KF3CT_uPA: BioMAP Diversity Plus: KF3CT Assay for urokinase plasminogen activator (uPA) Biomarker Activity (AID 2283075)
# Details: primary human keratinocytes with fibroblasts; actives raise or lower the signal
# Description: BSK_KF3CT is a cell-based, multiplexed-readout assay that uses keratinocytes and foreskin fibroblasts, a human skin primary cell co-culture, with measurements taken at 24 hours after chemical dosing in a 96-well plate.BSK_KF3CTA is an assay component measured in the BSK_KF3CT assay. It measures uPA antibody related to regulation of gene expression using ELISA technology.Data from the assay component BSK_KF3CTA was analyzed into 1 assay endpoint. This assay endpoint, BSK_KF3CTA, was analyzed with bidirectional fitting relative to DMSO as the negative control and baseline of activity. Using a type of binding reporter, gain or loss-of-signal activity can be used to understand changes in the signaling as they relate to the gene PLAU. Furthermore, this assay endpoint can be referred to as a primary readout, because this assay has produced multiple assay endpoints where this one serves a signaling function. To generalize the intended target to other relatable targets, this assay endpoint is annotated to the protease intended target family, where the subfamily is serine protease.
# The levels of cell surface (or secreted, indicated by the prefix "s") biomarker endpoints were measured by ELISA. Overt cytotoxicity to cells in confluent adherent cultures (all systems other than the BT system) was assessed by measuring total protein levels using sulforhodamine B (SRB) staining in parallel cultures at the time of biomarker measurements, indicated as SRB endpoints. For proliferation assays for adherent cell types, individual cell types are cultured at sub-confluence and relative cell numbers quantified by SRB staining at time points optimized for each system (48 h: 3C and CASM3C systems; 72 h: BT and HDF3CGF systems; 96 h: SAg system). SRB was performed by staining cells with 0.1% SRB after fixation with 10% TCA and reading wells at 560 nm.Viability and proliferation of PBMC (T cells) was quantified by Alamar Blue reduction for the SAg and BT systems. For PBMC viability (referred to as PBMC Cytotoxicity within the assay endpoint names), cells were plated (75,000/well in a 96-well plate) and then chemical samples added for 1 h before addition of activators, SEB and TSST-1 (20 ng/mL final concentration each). Cells were incubated for 90 h. Then, Alamar Blue (20 uL/well) (Invitrogen, Cat DAL1100) was added for 6 h, and the plates were read with a fluorescence microplate reader at 546/580 nm (excitation/emission). For PBMC proliferation, cells were plated and activated as above but incubated for only 16 h prior to addition of Alamar Blue. Plates were read after 6 h.
Compound,outcome,AC50
Cc1cccc2c1ccc1ccccc12,inactive,
CC(C)(C)c1ccc(O)c(O)c1,inactive,
O=C(NO)c1ccccc1,inactive,
OCC(CO)(CBr)CBr,inactive,
Oc1c(Cl)cc(Cl)cc1Sc1cc(Cl)cc(Cl)c1O,,3.48 µM (active) and 3.57 µM (active)
CCCCCc1ccc(O)cc1,,14.8 µM (active)
O=C(O)CCC(F)(F)C(F)(F)C(F)(F)C(F)(F)C(F)(F)F,inactive,
CCC(C)c1ccccc1O (stereo not given),inactive,
CCCCc1oc2ccccc2c1C(=O)c1cc(I)c(OCCN(CC)CC)c(I)c1,,9.85 µM (active)
CS(=O)(=O)c1ccc([C@@H](CC2CCCC2)C(=O)Nc2cnccn2)cc1Cl,inactive,
O=C1NS(=O)(=O)c2ccccc21,inactive,
CN(C)c1ccc(C(=C2C=CC(=[N+](C)C)C=C2)c2ccccc2)cc1,,0.465 µM (active)
CCCCCCCCCCCCCCC,inactive,
CCCCCCCCCCCCCCCCCC[N+](C)(C)Cc1ccccc1,,2.95 µM (active)
C[C@]12CC[C@@H]3c4ccc(O)cc4CC[C@H]3[C@@H]1C[C@@H](O)[C@@H]2O,inactive,
OCCN1CN(CCO)CN(CCO)C1,inactive,
CCCCC=O,inactive,
N=C(N)c1ccc(OCCCCCOc2ccc(C(=N)N)cc2)cc1,inactive,
NC(=NCCCCCCN=C(N)/N=C(\N)Nc1ccc(Cl)cc1)/N=C(\N)Nc1ccc(Cl)cc1,,4.99 µM (active)
O=S(=O)(O)C(F)(F)C(F)(F)C(F)(F)C(F)(F)C(F)(F)C(F)(F)C(F)(F)C(F)(F)C(F)(F)C(F)(F)F,inactive,

Compound,outcome,AC50
CN(Cc1cnc2nc(N)nc(N)c2n1)c1ccc(C(=O)N[C@@H](CCC(=O)O)C(=O)O)cc1,inactive,4.77 µM (active)
CCCCCCCCCCCC,,11.1 µM (active)
Oc1ccc(Cc2ccccc2O)cc1,inactive,
Cc1ccc(N=Nc2c(O)ccc3ccccc23)c(C)c1,inactive,
CC[N+](CC)(CC)Cc1ccccc1,inactive,
Cc1ccc(C(=O)c2ccccc2)cc1,inactive,
CC1=NN(c2ccccc2)C(=O)C1,inactive,
CCCCCCCCCCCCOS(=O)(=O)O,,31.1 µM (active)
C=COC(=O)C(C)(C)CCCCCC,,28 µM (active)
CN(C)CCOC(c1ccccc1)c1ccccc1,inactive,
CCCCC(CC)C(=O)O (stereo not given),inactive,
COCN(COC)c1nc(N(COC)COC)nc(N(COC)COC)n1,inactive,
O=C(CCCN1CCC(O)(c2ccc(Cl)cc2)CC1)c1ccc(F)cc1,inactive,
C=CC(C)(CCC=C(C)C)OC(C)=O (stereo not given),,31.2 µM (active)
CCOC(=O)CN[C@@H](C(=O)N1CC[C@H]1C(=O)NCc1ccc(/C(N)=N/O)cc1)C1CCCCC1,inactive,
O=C(CC(=O)C(F)(F)C(F)(F)C(F)(F)F)c1cccs1,inactive,
Oc1cc2ccccc2cc1O,inactive,
CN(CCO)S(=O)(=O)C(F)(F)C(F)(F)C(F)(F)C(F)(F)C(F)(F)C(F)(F)C(F)(F)C(F)(F)F,inactive,
CC(=O)Nc1ccc(O)cc1,inactive,
